From PubChem BioAssay (EPA / NIEHS) come the findings set out here.

Settings in all cases: primary human lung fibroblasts
Read-out in experiment [1]: Matrix Metallopeptidase 1 (MMP1), MMP1 (gene 4312)
The experiment in a line: BSK_MyoF_MMP1: BioMAP Diversity Plus: MyoF Assay for Matrix Metallopeptidase 1 (MMP1) Biomarker Activity (AID 2284268). In short, it runs like this:
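Lung fibroblast cultures were dosed with test chemicals and, after 24 h, MMP1 levels were measured by ELISA; responses were referenced to DMSO and analysed for increases.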

Read-out in experiment [2]: TIMP metallopeptidase inhibitor 1 (TIMP1), TIMP1 (gene 7076)
Put plainly: BSK_MyoF_TIMP1: BioMAP Diversity Plus: MyoF Assay for TIMP metallopeptidase inhibitor 1 (TIMP1) Biomarker Activity (AID 2284269). In short, it runs like this: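 Fibroblasts from human lung are dosed with chemical, cultured 24 h, and assayed for TIMP-1 by ELISA. Increases over the DMSO baseline are scored, with SRB total-protein staining run in parallel for cytotoxicity.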

Experiment [3] is described as follows: BSK_MyoF_SRB: Viability Assessment in the BioMAP Diversity Plus: MyoF Assay (AID 2284267).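 Note: total protein by SRB absorbance in parallel cultures as cytotoxicity measure; cells assessed 24 h after compound addition.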 The essentials: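 Human lung fibroblasts dosed with chemical and assessed 24 h later for overt cytotoxicity in parallel cultures. Total protein quantified by sulforhodamine B staining (0.1% SRB after 10% TCA fixation), read at 560 nm, analysed in positive direction versus DMSO baseline.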

Broadly, the AC50 is the concentration giving half of the maximal activity seen.

Active and inactive are the calls of the source. Rule for the calls: active = hit-call score of the fitted dose curve at least 0.9, where 1 is the maximum; inactive = score below 0.9.

Regarding `O=C1CCCCCCCCCCC1`, the result in experiment [1] and in experiment [2] was inactive.
For the compound `C=CC(=O)NC(C)(C)C`, the outcome in experiment [3], in experiment [1] and in experiment [2] was inactive.
On to `O=C(Oc1ccccc1)c1ccccc1C(=O)Oc1ccccc1`, for which the result in experiment [1] and in experiment [2] was inactive.
Consider `CC/C=C\C/C=C\C/C=C\CCCCCCCC(=O)OC`, for which the AC50 is 36.5 µM (active) in experiment [1] and 20 µM (active) in experiment [2].
Turning to `CCCCCCCCC(CO)CCCCCC` (stereo not drawn), the outcome in experiment [1] and in experiment [2] was inactive.
`CCCCCC1=CCCC1=O`: the result in experiment [3], in experiment [1] and in experiment [2] was inactive.
Regarding `COc1ccc(C(=O)c2ccccc2)c(O)c1`, the outcome in experiment [3], in experiment [1] and in experiment [2] was inactive.
As for `Oc1ccc(/C=C/c2cc(O)cc(O)c2)cc1`, the result in experiment [3], in experiment [1] and in experiment [2] was inactive.
`C=CC(=O)OCC(C)OCC(C)OCC(C)OC(=O)C=C` (stereo not drawn): in experiment [1], the AC50 was 35.1 µM (active).
Turning to `COC(OC)(C(=O)c1ccccc1)c1ccccc1`, the outcome in experiment [1] and in experiment [2] was inactive.
Turning to `c1ccc2c(c1)[nH]c1ccccc12`, the result in experiment [1] and in experiment [2] was inactive.
For the compound `CCCCCCCCCCCC(C)=O`, the outcome in experiment [1] and in experiment [2] was inactive.
Regarding `CC=C(C)C=CC=C(C)C`, the outcome in experiment [3], in experiment [1] and in experiment [2] was inactive.
Consider `Cc1c(O)cccc1O`, for which the result in experiment [1] and in experiment [2] was inactive.
As for `C=CCCCCCCCCC=O`, the outcome in experiment [1] and in experiment [2] was inactive.
Take `Fc1ccc(Br)cc1`: the result in experiment [1] and in experiment [2] was inactive.
On to `Clc1cc(Cl)c(Cl)c(Cl)c1Cl`, for which the AC50 in experiment [1] is 23.2 µM (active). In addition, the outcome in experiment [2] was inactive.
Turning to `CC(c1cc(C(C)(C)C)cc(C(C)(C)C)c1O)c1cc(C(C)(C)C)cc(C(C)(C)C)c1O`, the result in experiment [1] and in experiment [2] was inactive.
Turning to `CC1=CC=C(C(C)C)CC1`, the outcome in experiment [3], in experiment [1] and in experiment [2] was inactive.
As for `CC(C)CCCCCOC(=O)CS`, the result in experiment [3], in experiment [1] and in experiment [2] was inactive.
`CCN1CN(CC)CN(CC)C1`: the result in experiment [1] and in experiment [2] was inactive.
